The values that follow come from ChEMBL document CHEMBL3988442, “University of Dundee, Small-Polar-MMV Screening Library” (2021).

SMILES strings stand for the structures. In all, about 66,000 compounds went through this assay and about 960 (1.5%) showed an effect of 50% or more. Only a selection was taken, and strong results are over-represented in it overall.

This assay relates to Trypanosoma brucei. Kind of assay: Trypanosoma brucei 72 hour study. The assay is classed as functional, organism-based. Also noted: scale not given: in the data most compounds retested in dose-response had high values.

On to `Cc1cccn2cc(CNCc3cccc4c3OCCCO4)nc12`, for which the “Percent Effect” value (30.3 µM, […]) is listed as 17.5%. Take `CCC[C@]12CN3C[C@](CCC)(CN(C1)C3c1[nH]c(=O)[nH]c(=O)c1C)C2=O` (stereo partly drawn): the “Percent Effect” value (30 µM, 30.03 µM) was -52.93%. With `CCc1noc(C2CCCCN2C(=O)c2cc(C)n(C)n2)n1` (stereo not drawn), the “Percent Effect” value (30.3 µM, […]) was -3.284%.

On to `Cc1csc(C2CCCCN2C(=O)c2cc(C(C)C)[nH]n2)n1` (stereo not drawn), for which the “Percent Effect” value (10 µM) is given as -49.47%. For the compound `Cc1cccc(NC(=O)c2[nH]nc(C(C)C)c2Br)n1`, the “Percent Effect” value (30.3 µM, […]) was 56.85% and the “Percent Effect” value (10 mM, 10 mM as filed; unlikely as a test dose) is on record as 8.768%. For the compound `COc1ncccc1NC(=O)c1[nH]nc(C(C)C)c1Br`, the “Percent Effect” value (30 µM, 30.03 µM) is listed as 7.14%. Still for that read-out and setting: to `CC(C)c1n[nH]c(C(=O)Nc2cc[nH]n2)c1Br` belongs -42.25%. Take `CC(C)c1n[nH]c(C(=O)Nc2ccccn2)c1Br`: the “Percent Effect” value (30.3 µM, […]) is recorded as 50.04% and the “Percent Effect” value (10 mM, 10 mM as filed; unlikely as a test dose) is listed as -45.45%. On to `COc1ccccc1NC(=O)c1[nH]nc(C(C)C)c1Br`, for which the “Percent Effect” value (30 µM, 30.03 µM) is given as -9.686%. Take `CC(C)c1n[nH]c(C(=O)Nc2ccncc2)c1Br`: the “Percent Effect” value (30 µM, 30.03 µM) is recorded as -10.71%. For `Cc1ccnc(NC(=O)c2[nH]nc(C(C)C)c2Br)c1`, the “Percent Effect” value by setting is: (30.3 µM, […]) 57.19%; (10 mM, 10 mM as filed; unlikely as a test dose) -20%. For the compound `CC(C)c1n[nH]c(C(=O)Nc2ccnn2C(C)C)c1Br`, the “Percent Effect” value (30 µM, 30.03 µM) is -7.131%. As for `CC(C)c1n[nH]c(C(=O)NC(C)c2ccncc2)c1Br` (stereo not drawn), the “Percent Effect” value reads like this: (30.3 µM, […]) 20.51%; (10 mM, 10 mM as filed; unlikely as a test dose) -71.89%. Regarding `CCOC[C@]12COC[C@H]1CN(Cc1ccc(F)c(F)c1)C2.O=C(O)C(F)(F)F`, where the note is “30.3 µM, […]”, the “Percent Effect” value is on record as 6.986%. `CS(=O)(=O)N[C@H]1CN(C(=O)c2cscn2)[C@@H]2CCCO[C@H]12`: the “Percent Effect” value (30 µM, 30.03 µM) is recorded as 28.48%. For `CNC(=O)[C@H]1C[C@@H]2CN(C(=O)c3ccccn3)C[C@@H]2N1S(C)(=O)=O.O=C(O)C(F)(F)F`, the “Percent Effect” value (30.3 µM, […]) was -16.02%. In the case of `CN1CCCC(CCC(=O)NCCc2nnc(N)s2)C1` (stereo not drawn), for the setting “30 µM, 30.03 µM”, the “Percent Effect” value was found to be 1.066%.

In the case of `Cc1ccc(C(=O)N2CCC3(CC2)CCN(CCN(C)C)C3=O)cn1.O=C(O)C(F)(F)F.O=C(O)C(F)(F)F`, where the note is “30.3 µM, […]”, the “Percent Effect” value was -7.554%.

`COCc1nc(C(=O)NS(=O)(=O)c2c(C)c(C)cc(C)c2C)cs1`: the “Percent Effect” value (30.3 µM, […]) is recorded as -6.08%.

With `O=C(N1CCOCC1)[C@@]12CCO[C@@H]1CCN(C1CCOCC1)C2.O=C(O)C(F)(F)F`, where the note is “30 µM, 30.03 µM”, the “Percent Effect” value is -13.03%. For `CN(C)C(=O)C1OC2(CCN(c3ncc(F)cn3)CC2)c2ccccc21.O=C(O)C(F)(F)F` (stereo not drawn), the “Percent Effect” value (30 µM, 30.03 µM) is recorded as -1.93%. For `COc1ccc(-c2nnsc2C(=O)N2CCC(C(N)=O)CC2)cc1`, the “Percent Effect” value (30.3 µM, […]) was 7.87%.

Turning to `Cc1ccsc1CN1CC[C@H]2OCC[C@@]2(C(=O)N2CCCO2)C1.O=C(O)C(F)(F)F`, the “Percent Effect” value (30.3 µM, […]) is listed as -14.02%. For `Cc1ccccc1C(O)CNS(=O)(=O)Cc1cccc(C#N)c1` (stereo not drawn), the “Percent Effect” value (30.3 µM, […]) came out at 7.529%. As to `CCCC(N)CNS(=O)(=O)Cc1cccc(C#N)c1.Cl` (stereo not drawn), the “Percent Effect” value (30.3 µM, […]) is listed as 63.71%. On to `N#Cc1cccc(CS(=O)(=O)NCC(O)Cc2ccccc2)c1` (stereo not drawn), for which the “Percent Effect” value (30 µM, 30.03 µM) is given as -15.65%. As to `CCO[C@H]1CO[C@@]2(CCCN(Cc3scnc3C)C2)C1.O=C(O)C(F)(F)F`, the “Percent Effect” value (30 µM, 30.03 µM) is given as -66.13%. With `Cc1nc(C)n(CC2CCCN2Cc2cn(-c3ccccc3)nn2)n1` (stereo not drawn), where the note is “30 µM, 30.03 µM”, the “Percent Effect” value is listed as -3.712%. With `c1ccc(-n2ccc(CN3CCCC3Cn3cncn3)n2)cc1` (stereo not drawn), the “Percent Effect” value (10 µM) is -54.26%.

As to `Cc1nc(C)n(CC2CCCN2Cc2ccn(-c3ccccc3)n2)n1` (stereo not drawn), the “Percent Effect” value (30.3 µM, […]) was 99.84%. Turning to `Fc1cccc(-n2ccc(CN3CCCC3Cn3cccn3)n2)c1` (stereo not drawn), the “Percent Effect” value (10 µM) is listed as -58.75%. On to `Cc1nc(C)n(CC2CCCN2Cc2ccccn2)n1` (stereo not drawn), for which the “Percent Effect” value (30.3 µM, […]) came to 5.601%.

As for `c1ccc(-n2ccc(CN3CCCC3Cn3cccn3)n2)cc1` (stereo not drawn), the “Percent Effect” value (30.3 µM, […]) was 99.68%.

As to `O=C(CCN1C[C@@H]2CC[C@H]1C2)N1CCN(c2cccc(Cl)c2)C(=O)C1`, the “Percent Effect” value (30.3 µM, […]) was -18.65%.

Regarding `CN1CCN(C2COC3(CCN(c4ccc(C#N)cc4)CC3)C2)CC1.O=C(O)C(F)(F)F` (stereo not drawn), the “Percent Effect” value (30.3 µM, […]) is -31.63%. For `NC(=O)NCC(=O)N1CCCC(OCc2cccnc2)C1` (stereo not drawn), the “Percent Effect” value (30 µM, 30.03 µM) is reported as -86.17%. With `NC(=O)CN1CCC(C(=O)N2CCCC(OCc3cccnc3)C2)CC1` (stereo not drawn), where the note is “30 µM, 30.03 µM”, the “Percent Effect” value came out at 52.75%. On to `O=C(Cn1ccnc1)N1CCCC(OCc2cccnc2)C1` (stereo not drawn), for which, where the note is “30 µM, 30.03 µM”, the “Percent Effect” value is -76.95%. On to `CCC(NC(=O)CC1CCN(C(C)C)CC1)c1cn2cccnc2n1` (stereo not drawn), for which the “Percent Effect” value (30 µM, 30.03 µM) is -16.96%. On to `CN1[C@@H](C(=O)NCC2CC2)C[C@@H]2CN(Cc3ccsc3)C[C@@H]21.O=C(O)C(F)(F)F.O=C(O)C(F)(F)F`, for which, for the setting “30.3 µM, […]”, the “Percent Effect” value is recorded as -75.19%. As for `O=C1c2cnc(N3CCOCC3)nc2CN1Cc1cccc(F)c1`, the “Percent Effect” value (30 µM, 30.03 µM) is -25.27%. Consider `Cc1cc(OCCC(=O)NCc2ccc(F)cc2)nnc1C`, for which the “Percent Effect” value (30 µM, 30.03 µM) was 71.51%. With `Cc1cc(OCCC(=O)Nc2cccc(F)c2)nnc1C`, for the setting “30 µM, 30.03 µM”, the “Percent Effect” value is listed as 46.79%. Still for that read-out and setting: to `Cc1cc(OCC(=O)NCc2ccc(F)cc2)nnc1C` belongs 16.49%.

Take `Cc1noc(C)c1CN1CCC2(CC1)C(c1ccccc1)CC(=O)N2C.O=C(O)C(F)(F)F` (stereo not drawn): the “Percent Effect” value (30.3 µM, […]) is -57.86%. In the case of `COc1ccc(CC(=O)N2C[C@H]3CN(Cc4ccccn4)C[C@H]3C2)cc1.O=C(O)C(F)(F)F`, for the setting “30.3 µM, […]”, the “Percent Effect” value is on record as -4.643%. With `Cc1occc1C(=O)N1CCCN(Cc2nccn2C(C)C)CC1`, the “Percent Effect” value (30.3 µM, […]) is recorded as 53.23%.

In the case of `CC(C)n1ccnc1CN1CCCN(C(=O)c2cccnc2O)CC1`, the “Percent Effect” value (30 µM, 30.03 µM) is recorded as -16.49%. As for `Cc1occc1C(=O)N1CCCN(Cc2nccn2C)CC1`, the “Percent Effect” value (30.3 µM, […]) is 4.115%. As to `CCS(=O)(=O)N1Cc2[nH]nc(COCc3cccnc3)c2C1.O=C(O)C(F)(F)F`, where the note is “30.3 µM, […]”, the “Percent Effect” value was -37.05%. The same measure, in the same setting: as for `CC(C)N1CC[C@H]2[C@H](C[C@@H](Cn3cccn3)N2c2nccs2)C1.O=C(O)C(F)(F)F.O=C(O)C(F)(F)F.O=C(O)C(F)(F)F`, the figure is -34.12%. As for `CCC(=O)N1CC[C@H]2[C@H](C[C@@H](Cn3cccn3)N2c2nccs2)C1.O=C(O)C(F)(F)F.O=C(O)C(F)(F)F`, the “Percent Effect” value (30.3 µM, […]) is recorded as -3.444%.

Consider `O=C(O)C(F)(F)F.O=C(O)C(F)(F)F.O=C(O)C(F)(F)F.c1cnn(C[C@@H]2C[C@@H]3CN(CC4CC4)CC[C@@H]3N2c2nccs2)c1`, for which, where the note is “30.3 µM, […]”, the “Percent Effect” value came out at 61.8%.

Take `CC(=O)N1CCC2(CC1)C(=O)N(CC1CCN(C)CC1)c1ccccc12.O=C(O)C(F)(F)F`: the “Percent Effect” value (30.3 µM, […]) is -5.968%. With `CCNc1cc2c(nn1)CCN(C(=O)c1cc3nc(C)ccc3o1)C2`, the “Percent Effect” value (30 µM, 30.03 µM) is reported as 62.84%.

As for `CCNc1cc2c(nn1)CCN(C(=O)c1cc3cc(C)ccc3o1)C2`, the “Percent Effect” value (10 µM) is given as -11.72% and the “Percent Effect” value (30.3 µM, […]) worked out at 30.23%.

In the case of `CCNc1cc2c(nn1)CCN(C(=O)c1cc3ccccc3o1)C2`, the “Percent Effect” value runs as follows: (10 µM) -51.84%; (30.3 µM, […]) 2.809%.
